Pf apPOL inh: Pf-apPOL inhibitors, biochemical, fluorescence; Plasmodium falciparum apicoplast DNA polymerase (apPOL); Recombinant Pf-apPOL, molecular beacon fluorescence, 1.5 h; inhibition, % at 10 µM; 210,000 compounds, 0.25% hits
mHTT CaM bind: mutant huntingtin-calmodulin interaction inhibitors – biochemical, AlphaScreen, primary screen. AlphaScreen His-mHTT/GST-CaM binding, luminescence. inhibition, % at 15 µM. 190,000 compounds, 3.6% hits. AID 1671202, 2021;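 further: 0% = both proteins with DMSO and 100% = one protein alone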
Numbers without * were called inactive; i = inactive; · = not tested or not shown; ! = not confirmed by another sample. Shown are actives, neighbours in structure and some others; about 3.6% of the full set was active somewhere. No stated cut-off is given here; in the data, active means inhibition above about 50%; inactive means the rest.

SMILES	Pf apPOL inh	mHTT CaM bind
O=S(=O)(c1ccc(F)cc1F)N1CCN(c2ccc(-n3cccn3)nn2)CC1	-2.7	-9.0
O=C(NC(c1ccccc1)c1ccc2cccnc2c1O)c1ccccc1 (stereo unspecified)	2.1	100.0*
O=c1/c(=C/c2ccc(Br)cc2)sc2nc(-c3ccccc3)nn12	-5.9	-5.0
Cc1cc2c(cc1C)-c1nnc(C(F)(F)F)n1C(C)(C)C2	-3.2	-2.0
O=C1[C@H](Cc2ccccc2)NC/C=C\C[C@H](c2ccc(Cl)cc2)N1Cc1ccccc1	-1.0	81.6*
Cc1ccc(CN2C(=O)C(=O)c3cc(Cl)ccc32)cc1	-6.8	62.0*
COc1ccc(Br)cc1C=Nc1c(-c2ccco2)nc2ccccn12	4.7	46.0
COc1ccc(-c2cc(C(F)(F)F)n3nc(C(=O)O)c(Cl)c3n2)cc1	-5.3	64.0*
O=C(Nc1ccc(F)cc1)c1cnc(-c2ccc(F)cc2)nc1-c1ccncc1	88.1*	38.7
Cc1nn(Cc2ccc(Cl)c(Cl)c2)c(C)c1NC(=O)c1noc2c1CCCC2	-3.9	100.1*
Cc1cccc(NC(=O)C2CCN(c3cncnc3N3CCOCC3)CC2)c1C	-1.5	2.2
Oc1c(C(Nc2ccc(F)cc2)c2ccncc2)ccc2cccnc12 (stereo unspecified)	-2.9	100.0*
Cn1cc(C(c2ccc([N+](=O)[O-])o2)c2cn(C)c3ccccc23)c2ccccc21	-0.4	65.0*
COc1ccc(-c2oncc2-c2ccc3c(c2)OCCO3)c(O)c1	1.2	10.0
O=C(CN(Cc1ccccc1)S(=O)(=O)c1ccc2c(c1)OCCO2)NCc1ccccc1	-8.3	1.1
Fc1ccc(-c2noc(-c3ncn4c3COC(c3ccccc3Cl)C4)n2)cc1 (stereo unspecified)	-3.9	19.0
CC(C)(CC(=O)N1CCN(c2ccccc2)CC1)CC1=NS(=O)(=O)c2ccccc2N1	0.6	11.0
Cc1cc(C(C)(C)c2cc(C)c(N)c(C)c2)cc(C)c1N	-4.1	48.0
CCN(CC)C(=O)CNC(=O)c1nn(-c2ccc(OC)c(Cl)c2)c(=O)c2ccccc12	-3.4	56.0*
O=C(COc1ccc(Cl)cc1Cl)Nc1ccccc1F	-3.7	-4.9
Cc1ccc(Nc2nc(-c3ccc(F)cc3)cs2)cc1	-5.1	35.0
COc1cc(NC(=O)c2ccncc2)c(OC)cc1Cl	-8.7	-1.2
O=C1CC2CS(=O)(=O)CC2N1c1cccc(Cl)c1Cl (stereo unspecified)	-0.4	2.0
COc1ccc(C(=O)N2CCN(c3ccccn3)CC2)c(OC)c1	4.8	-2.7
COc1cc(O)c(C(CCN2CCCC(C)C2)c2ccc(N(C)C)cc2)c(OC)c1 (stereo unspecified)	7.2	54.7*
SMILES	Pf apPOL inh	mHTT CaM bind
CNc1nc(Nc2ccccc2)nc2ccccc12	-0.5	-2.0
O=C(NC1CCCCC1)C1CCCN(c2nnc3ccc(Cl)cn23)C1 (stereo unspecified)	2.0	6.8
O=C(Nc1ccccc1F)c1cnc(-c2ccccc2)nc1-c1ccncc1	-1.6	-12.2
CN1C(=C(O)c2ccccc2)C(=O)c2ccccc2S1(=O)=O	-3.9	-3.0
CN(C)CCCN(C(=O)c1cc2cc([N+](=O)[O-])ccc2s1)c1nc2ccccc2s1	6.7	0.6
COc1ccc(OC)c(NC(=O)c2c(NCc3ccc(OC)c(OC)c3)sc3c2CCC3)c1	-16.8	52.0*
CC(=O)Nc1ccc(S(=O)(=O)N2CCN(Cc3nc(C(C)(C)C)cs3)CC2)cc1	-3.4	-7.4
CCCCC(=O)NC(c1ccc(N(CC)CC)cc1)c1ccc2cccnc2c1O (stereo unspecified)	-13.2	98.0*
CC(=O)c1cccc(NC(=O)CN(C)S(=O)(=O)c2ccc(Cl)cc2)c1	-0.9	-2.6
Cc1cc(Cl)ccc1OCC(O)CN1CCN(c2ccccc2)CC1 (stereo unspecified)	-4.4	93.4*
COc1ccccc1NC(=O)C1CC(=O)N(CCc2c[nH]c3ccc(Cl)cc23)C1 (stereo unspecified)	0.3	40.8
COc1cccc(C2C(C(=O)Nc3nc4ccccc4s3)=C(C)NC3=C2C(=O)CCC3)c1 (stereo unspecified)	5.1	-17.0
CCCc1cc(C2CCCN2C(=O)Nc2cc(C)ccc2OC)no1 (stereo unspecified)	1.5	5.5
CC1(C)CC(=O)C2=C(C1)N(c1cccc(C(F)(F)F)c1)C(N)=C(C#N)C2c1ccsc1 (stereo unspecified)	-2.1	24.0
CCCCNC(=O)c1cc(S(=O)(=O)N2CC(C)CC(C)C2)ccc1F (stereo unspecified)	0.1	-2.0
O=c1c2c(ncn2Cc2ccccc2)n(-c2ccccc2Cl)c(=O)n1C1CC1	-8.0	4.7
O=C(O)CSc1nnc2n1-c1ccc(Cl)cc1NN2	75.8*	·
COc1ccc(OC)c(N2CCN(Cc3cccc(C)c3)C(C)C2=O)c1 (stereo unspecified)	0.6	62.3*
O=C1C2=C(Nc3ccccc3SC2c2ccc([N+](=O)[O-])cc2)c2ccccc21 (stereo unspecified)	-6.7	66.0*
Cc1cccc(N2CCC(C(=O)Nc3ccc(F)cc3)C2=O)c1C (stereo unspecified)	-4.7	1.6
COc1cc(C=C2SC(=S)N(c3ccc(C(=O)O)c(O)c3)C2=O)cc(OC)c1OC	-6.8	1.2
COc1ccc(CC(=O)Nc2ccc(-c3nc4cc(C)ccc4o3)cc2)cc1	0.1	-3.0
COc1cccc(NC(=O)N2CCCC3(C2)Nc2ccccc2NC3=NC(C)(C)C)c1 (stereo unspecified)	1.8	11.8
O=C(NCc1ccc(Cl)c(Cl)c1)c1ccc(F)cc1	-2.7	-19.5
O=C1[C@@H]2[C@H](C(=O)N1CC(O)COCc1ccccc1)[C@@H]1C=C[C@H]2C1 (stereo partly specified)	-2.5	-2.3
SMILES	Pf apPOL inh	mHTT CaM bind
COc1ccc(C(=O)Nc2nnc(-c3ccccc3SC)o2)c(OC)c1	9.6	8.9
O=C(CCSCc1ccccc1Cl)NCc1cccnc1	-13.1	-3.0
c1ccc(C2Oc3ccccc3C3CC(c4cccs4)=NN32)cc1 (stereo unspecified)	5.3	35.0
CCn1nc(-c2ccccn2)nc2c(=O)n(C)c(=O)nc1-2	5.5	84.0*
O=[N+]([O-])c1cc2c(cc1CN1CCN(c3ccc(F)cc3)CC1)OCO2	0.5	30.3
Cc1nn(C)c(C)c1Nc1ccc(N2C(=O)CC(C)C2=O)cc1[N+](=O)[O-] (stereo unspecified)	-12.4	5.0
CN(Cc1ccccc1)c1cc2c(c3c1ccn3C)C1CCC2C1 (stereo unspecified)	-3.2	71.2*
Cc1c(Cl)cccc1NC(=O)c1ccc(OC(C)C)cc1	-14.4	-2.5
C=CSc1sc(Cl)c(N2CCOCC2)c1[N+](=O)[O-]	-0.4	34.0
Cc1ccc(C)c(NC(=O)CN2CCC3(CC2)N=C(c2ccccc2)C(=O)N3)c1	-3.0	6.6
OCCn1c(-c2ccc(F)cc2)csc1=Nc1ccccc1	-6.1	43.0
CC1=CC(=O)C(C(C)C)=C/C1=N\OC(=O)c1ccc(C(C)(C)C)cc1	-5.4	i
O=[N+]([O-])c1ccc(N2CCOCC2)cc1SCc1ccco1	-5.7	24.5
CCCNC(=O)c1cc(S(=O)(=O)N2CC(C)CC(C)C2)ccc1F (stereo unspecified)	-4.5	-2.0
COc1cccc(C2CC(c3ccccc3Cl)Nc3nc(N)nn32)c1 (stereo unspecified)	-2.8	29.7
Cn1c(=O)c2c(ncn2CC(=O)N/N=C/c2ccco2)n(C)c1=O	·	i
CCC(=O)NC(c1ccc(OC)cc1)c1ccc2cccnc2c1O (stereo unspecified)	3.8	100.0*

Source: PubChem (University of Kansas High Throughput Screening Laboratory)
